Among all 370,000 compounds or so, about 3,300 (0.89%) were called active.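 The calls were made as follows: active = activation above the mean of all tested compounds plus 3 SD, computed per campaign excluding outliers beyond control limits (cut at about 13% in these data); inactive = the rest.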 The entries come from a sample that favours actives as a whole.
molecular target: Kallikrein-7 (Homo sapiens) (UniProt P49862); assay: activation of human kallikrein-7 proenzyme – biochemical, fluorescence intensity, primary screen (AID 652039); conditions: purified proKLK7, EDANS-DABCYL substrate fluorescence; at 7 µM; stronger effect = higher value; 100% is mature enzyme control, 0% vehicle
Sequence (P49862 whole entry, looked up): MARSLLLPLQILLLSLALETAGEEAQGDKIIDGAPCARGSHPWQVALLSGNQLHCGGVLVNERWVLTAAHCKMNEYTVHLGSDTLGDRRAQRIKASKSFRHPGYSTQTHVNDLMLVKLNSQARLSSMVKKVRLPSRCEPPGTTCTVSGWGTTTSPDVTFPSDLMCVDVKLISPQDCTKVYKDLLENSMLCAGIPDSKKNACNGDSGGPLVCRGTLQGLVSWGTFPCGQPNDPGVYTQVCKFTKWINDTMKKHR

| SMILES | activation |
| --- | --- |
| Cc1cc(=O)[nH]c(SCC(=O)Nc2ccc(F)cc2F)n1 | -0.3% (inactive) |
| CCOC(=O)N1CCN(C(=O)C[C@@H]2C(=O)N(CCc3ccc(Cl)cc3)C3=CCCC[C@]32C(=O)OCC)CC1 | 0.7% (inactive) |
| Cc1cc(C(F)(F)F)c(C#N)c(SCC(=O)NC2CC2)n1 | -0.4% (inactive) |
| O=C(CCCCCN1C(=O)C2C3C=CC(C3)C2C1=O)Nc1ccccc1 (stereo not drawn) | -1.05% (inactive) |
| O=c1oc2c(CN3CCCCC3)c(O)ccc2c2c1CCCCC2 | 68.2% (active) |
| CCOC(=O)c1c(NC(=S)SC)sc(C(=O)N2CCc3ccccc3C2)c1C | 0.73% (inactive) |
| CC(=O)OCCN1CCCC12CCC(c1ccccc1)CC2 (stereo not drawn) | -0.5% (inactive) |
| CC(C)N1C(=O)c2ccccc2NC(=O)C1C(=O)NCc1cccs1 (stereo not drawn) | 0% (inactive) |
| CCOC(=O)c1cccc(NC(=O)CN(C)S(=O)(=O)c2ccc(-c3cocn3)s2)c1 | -0.02% (inactive) |
| CC(C)(C)C(=O)Nc1ccc(-c2cn3cccnc3n2)cc1 | 65.9% (active) |
| Cc1cc2c(nc1C)CCCN2C | 38.3% (active) |
| N#CC1=C(N)Oc2c(sc3ccccc23)C1c1ccco1 (stereo not drawn) | 15% (active) |
| CCOC(=O)C1(Cc2ccccc2)CCN(Cc2cn(C(C)=O)c3ccccc23)CC1 | 0.56% (inactive) |
| CS(=O)(=O)Nc1ccc(C(=O)N2CCCC2)cc1 | 0.41% (inactive) |
| CN(C(=O)c1ccccn1)c1nnc(-c2ccccn2)s1 | 26.2% (active) |
| CCOC(=O)[C@]12CCCCC/C=C\1N(Cc1ccc(OC)cc1)C(=O)[C@H]2CC(=O)N1CCOCC1 | 0.31% (inactive) |
| Cc1cc(C)c2nc3nc(C)cc(C)c3c(N)c2c1 | 52.6% (active) |
| CCOCc1nnc(NC(=O)CCS(=O)(=O)Cc2ccccc2)s1 | 0.26% (inactive) |
| Cc1ccc(-n2c(SCC(=O)Nc3ccc(S(=O)(=O)Nc4nccs4)cc3)nnc2-c2ccccn2)cc1 | 0.68% (inactive) |
| CC(=O)N1CCN(Cc2cc(=O)oc3cc(C)ccc23)CC1 | 0.22% (inactive) |
| CCCC[C@H](C(=O)N(CC)c1ccccc1)[C@@H](O)c1ccc2ccccc2c1 | 0.3% (inactive) |

| SMILES | activation |
| --- | --- |
| COC(=O)[C@]12C[C@H](CC(=O)NCCc3ccccc3OC)C(=O)N(Cc3ccco3)C1=C[C@H](C(C)C)O[C@@H]2C1CC1 | 0.66% (inactive) |
| Cc1nc(SCC(=O)NC2CCCCC2C)c(C#N)c(C)c1C (stereo not drawn) | -0.08% (inactive) |
| CC(C)CNC(=O)OCc1cn(Cc2ccc(F)cc2)nn1 | -0.65% (inactive) |
| COC(=O)C1CN(CC(C)C)CCS(=O)(=O)N1Cc1ccc(C)cc1 (stereo not drawn) | -0.1% (inactive) |
| Cc1ccc(NC(=O)c2cc(C)nn2-c2ccccc2)c(C)c1 | 0.15% (inactive) |
| COc1cccc(-c2ccc3c(c2)S(=O)(=O)c2cccc(C(=O)O)c2C3=O)c1OC | -0.11% (inactive) |
| CC(C)Cc1nc(Nc2ccc(S(=O)(=O)N3CCCC3)cc2)c2nnn(Cc3ccccc3)c2n1 | 18% (active) |
| Cc1c[nH]c2cccc(-c3ccc(Cl)cc3)c12 | 0.5% (inactive) |
| COc1cccc(NC(=O)CN(C)C(=O)/C=C/c2cc(OC)ccc2OC)c1 | 58% (active) |
| COc1ccc(CCNC(=O)COC(=O)c2cc(=O)c3ccccc3o2)cc1 | 0.13% (inactive) |
| COc1ccc(CCNC(=O)C(=O)Nc2ccc3nc4n(c(=O)c3c2)CCCCC4)cc1OC | 0.82% (inactive) |
| COC(=O)C1(C)NC(c2ccccc2OC)C2C(=O)N(c3ccccc3)C(=O)C21 (stereo not drawn) | 0.39% (inactive) |
| COc1ccc(N2CCN(C(=O)Cn3cnc4sc(C)c(S(=O)(=O)N5CCOCC5)c4c3=O)CC2)cc1 | -0.12% (inactive) |
| COc1cccc2sc3cc(NCC[C@@H]4CCCN4C)ccc3c(=O)c12 | 41.5% (active) |
| C[C@H](C(=O)N(C)c1ccccc1)[C@@H](O)c1ccc2ccccc2c1 | -0.85% (inactive) |
| OCCNc1nc2ccccc2n1-c1ncnc2sc3c(c12)CCC3 | -0.67% (inactive) |
| CCOC(=O)[C@]12CCCC3=C1N(CCC3)C(=O)[C@@H](CC(=O)N1CCSCC1)C2 | -0.2% (inactive) |
| CCCCNC(=O)C[C@H]1C(=O)N(Cc2ccc(OC)cc2)C2=CCCC[C@@]21C(=O)OCC | -0.1% (inactive) |
| COC(=O)[C@]12C[C@H](CC(=O)NCc3cccs3)C(=O)N(CCc3ccc(OC)c(OC)c3)C1=C[C@H](C(C)C)O[C@@H]2C1CC1 | 0.65% (inactive) |
| O=C(O)c1cccnc1Sc1ncnc2sc3c(c12)CCC3 | 12.7% (active) |
| CCn1c(=N)c(C(=O)NCCCOC)cc2c(=O)n3cccc(C)c3nc21 | 62.3% (active) |

| SMILES | activation |
| --- | --- |
| Cc1ccc(NC(=O)Cc2cccc(F)c2)c(S(=O)(=O)N2CCOCC2)c1 | -0.14% (inactive) |
| O=C(NC1CCCCN(Cc2ccc(Cl)cc2)C1=O)c1ccc(Br)cc1 (stereo not drawn) | -0.15% (inactive) |
| O=C(CCS(=O)(=O)c1ccccc1)Nc1ccc(Cl)c(Cl)c1 | 0.23% (inactive) |
| CCS(=O)(=O)Nc1cc(C(=O)OC)ccc1C(=O)OC | 21.6% (active) |
| C=C(C)C#CC(Cc1ccccc1)N(CC1CC1)/C(N)=N/C(=O)OCc1ccccc1 (stereo not drawn) | -0.43% (inactive) |
| COc1ccccc1-n1c(C)nc2cc(C(=O)NCc3ccc4c(c3)OCO4)ccc21 | 0.53% (inactive) |
| COc1ccc(-n2c(SCC(=O)OC(C)C)nnc2-c2ccccn2)cc1 | -0.5% (inactive) |
| O=C(NCCN1CCN(Cc2ccccc2)CC1)c1cc2c(=O)[nH]c3ccccc3c2s1 | -1.14% (inactive) |
| Cc1cc(C(=O)NN=C/C=C/c2ccco2)n[nH]1 | 0.51% (inactive) |
| CCCCNC(=O)C[C@@H]1C(=O)N(CCc2ccc(Cl)cc2)C2=CCCC[C@]21C(=O)OCC | 0.21% (inactive) |
| CCCCCn1c(=O)c(C(=O)OCC)c(Cl)c2ccccc21 | 27.6% (active) |
| COCc1cc(=O)[nH]c(-c2ccc(C(F)(F)F)cc2)n1 | 0.23% (inactive) |
| Cc1ccc(C)c(NC(=O)CCS(=O)(=O)c2ccccc2)c1 | -0.69% (inactive) |
| Cc1nc2ccccc2cc1O | 41.8% (active) |
| COc1cc2c(cc1O)C(SC)=NC(C)(C)C2 | -0.65% (inactive) |
| C=CCN1C(=O)[C@H](CC(=O)NCCCN2CCCC2=O)[C@@]2(C(=O)OCC)CCCC=C12 | -0.44% (inactive) |
| CCOC(=O)[C@]12CCCCC/C=C\1N(Cc1ccc(OC)cc1)C(=O)[C@H]2CC(=O)NCc1ccc(C)o1 | 0.76% (inactive) |
| O=C(c1cc(-c2ccco2)nc2ccccc12)N(Cc1nnc(-c2ccc(Cl)cc2)o1)C1CC1 | -60.5% (inactive) |
| C#CCNC(=O)C[C@H]1C[C@@]2(C(=O)OC)C(=C[C@H](C(C)C)O[C@@H]2C2CC2)N(Cc2ccco2)C1=O | 0.24% (inactive) |
| O=C(CCCCCN1C(=O)C2C3C=CC(C3)C2C1=O)Nc1ccccn1 (stereo not drawn) | 0.09% (inactive) |
| CSc1ccc(C=Nn2c(-c3ccc(F)cc3)n[nH]c2=S)cc1 | -0.19% (inactive) |

| SMILES | activation |
| --- | --- |
| Cc1cccc(NC(=O)C[C@H]2CC[C@H]3[C@@H](COc4ccc(NC(=O)Nc5ccccc5)cc4C(=O)N3C)O2)c1 | 0.42% (inactive) |
| C[C@@H]1COc2cccc(N3CCCC3)c2S(=O)(=O)N1C | 0.38% (inactive) |
| COc1ccc(Cn2ccc3ccc(-c4ccc5ccn(Cc6ccccc6C)c5c4)cc32)cc1 | -0.6% (inactive) |
| C=CCN1C(=O)[C@@H](CC(=O)N2CCN(C(=O)c3ccco3)CC2)[C@]2(C(=O)OC)CCCCC=C12 | 0.64% (inactive) |
| CC(=O)C[C@@H]1OC[C@H](C)N1S(=O)(=O)c1ccc(C)cc1 | -0.26% (inactive) |
| O=C(c1cccc(C(F)(F)F)c1)N1CC[C@H]2[C@H](CCCN2Cc2cc(F)cc(F)c2)C1 | 0.19% (inactive) |
| COC(=O)[C@]12C[C@H](CC(=O)NCc3ccccc3)C(=O)N(CCc3ccc(OC)c(OC)c3)C1=C[C@H](C(C)(C)C)O[C@@H]2C | 0.13% (inactive) |
| CCOc1ccc(-n2c(SCC(=O)Nc3cc(C)c(NC(=O)c4ccccc4)cc3OC)nnc2-c2cccc(Cl)c2)cc1 | 4.85% (inactive) |
| CCC(c1nnnn1Cc1ccco1)N(CCc1ccccc1)Cc1cc2ccc(OC)cc2[nH]c1=O (stereo not drawn) | 21.6% (active) |
| COc1cc(NC(=O)C2CCCN(S(=O)(=O)c3ccc(C(C)(C)C)cc3)C2)cc(OC)c1 (stereo not drawn) | 0.22% (inactive) |
| COc1ccnc(C(=O)N2CCC(Oc3cccnc3)CC2)c1 | 0.48% (inactive) |
| COC(=O)[C@H](C(C)C)N(CCc1cn(Cc2ccccc2)nn1)S(=O)(=O)c1ccc(F)cc1Br | 0.93% (inactive) |
| O=C(CSc1nc2ccccc2n1Cc1ccccc1)NNC(=S)Nc1ccccc1 | -0.17% (inactive) |
| CCOCCCNC(=S)Nc1ccc2nc(N3CCN(CC)CC3)cc(C)c2c1 | 2.27% (inactive) |
| CCOC(=O)[C@]12CCCC3=C1N(CCC3)C(=O)[C@@H](CC(=O)NCC13CC4CC(CC(C4)C1)C3)C2 | 0.33% (inactive) |
| CC1C(=O)C(C)C(c2ccc(O)cc2)NC1c1ccc(O)cc1 (stereo not drawn) | 0.15% (inactive) |
| CCN(CC)CCCNC(=O)c1cc2c(=O)[nH]c3ccc(C)cc3c2s1 | 23.3% (active) |
| O=C(CSc1nc2ccccc2s1)N=Nc1c(O)[nH]c2ccccc12 | 0.68% (inactive) |
| CCCCC(=O)Nc1ccc(C(=O)NCCCn2ccnc2)cc1 | 0% (inactive) |
| CCOC(CNC(=O)C(=O)NCC(c1ccco1)N1CCN(c2ccc(OC)cc2)CC1)OCC (stereo not drawn) | -0.14% (inactive) |

Reference: PubChem BioAssay AID652039 (The Scripps Research Institute Molecular Screening Center, 2013)
